Common to all, as to test: protein-binding microarray (PBM); PBM: ~300 nM protein, 6 mM HEPES pH 7.8, 80 mM KCl, 0.5 mM EDTA, 0.5 mM EGTA, 6% glycerol, 35 ng/ul poly-dIdC, 1% milk, 1 h, room temperature; Ap Aiptasia and Nv Nematostella (sea anemones) / Co Capsaspora / Aq Amphimedon (sponge) / Dm Drosophila / Hu human; RHD is the Rel homology domain; high values mean tight binding
Conditions in all cases: dsDNA, one strand shown

In one assay the target is T1, GST-Ap-NF-kB RHD (Exaiptasia pallida (Aiptasia), UniProt A0A913YAJ5 2-422).
T1 sequence: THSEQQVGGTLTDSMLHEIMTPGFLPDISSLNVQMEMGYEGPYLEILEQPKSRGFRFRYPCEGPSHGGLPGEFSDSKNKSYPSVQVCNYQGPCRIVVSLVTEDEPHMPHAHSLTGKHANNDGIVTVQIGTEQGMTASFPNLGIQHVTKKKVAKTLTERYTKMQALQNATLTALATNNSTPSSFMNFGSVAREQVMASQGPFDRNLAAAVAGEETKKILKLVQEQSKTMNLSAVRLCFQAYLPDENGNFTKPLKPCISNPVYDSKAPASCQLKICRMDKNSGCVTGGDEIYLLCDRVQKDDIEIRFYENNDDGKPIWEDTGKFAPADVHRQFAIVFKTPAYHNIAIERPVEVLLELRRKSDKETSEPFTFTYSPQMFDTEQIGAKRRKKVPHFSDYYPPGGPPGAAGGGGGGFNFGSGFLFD

Assay [1] addresses T2, GST-Nv-NF-kB (Cys allele) (Nematostella vectensis, UniProt E5G601 2-411).
T2 sequence: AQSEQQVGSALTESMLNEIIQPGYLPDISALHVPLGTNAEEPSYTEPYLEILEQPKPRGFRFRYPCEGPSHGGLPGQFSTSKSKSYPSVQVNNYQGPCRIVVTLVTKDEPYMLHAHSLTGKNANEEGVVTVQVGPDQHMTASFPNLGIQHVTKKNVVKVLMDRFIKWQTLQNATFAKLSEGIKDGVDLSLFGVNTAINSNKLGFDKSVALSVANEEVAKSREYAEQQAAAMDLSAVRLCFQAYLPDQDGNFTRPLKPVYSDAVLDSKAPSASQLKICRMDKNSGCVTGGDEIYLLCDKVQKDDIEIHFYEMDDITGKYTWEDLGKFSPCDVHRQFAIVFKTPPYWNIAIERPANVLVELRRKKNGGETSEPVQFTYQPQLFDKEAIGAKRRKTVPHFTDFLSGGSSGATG

Assay [2] concerns the target T3, GST-Nv-NF-kB (Ser allele) (Nematostella vectensis, UniProt A7UNT2 2-411).
T3 sequence: T2 sequence with Q21R, C66S, S207N, E215Q, V217A, E225K, A268E, D399E

The target in another assay is T4, GST-Co-NF-kB (Capsaspora owczarzaki, UniProt F1ARL5 200-546).
T4 sequence: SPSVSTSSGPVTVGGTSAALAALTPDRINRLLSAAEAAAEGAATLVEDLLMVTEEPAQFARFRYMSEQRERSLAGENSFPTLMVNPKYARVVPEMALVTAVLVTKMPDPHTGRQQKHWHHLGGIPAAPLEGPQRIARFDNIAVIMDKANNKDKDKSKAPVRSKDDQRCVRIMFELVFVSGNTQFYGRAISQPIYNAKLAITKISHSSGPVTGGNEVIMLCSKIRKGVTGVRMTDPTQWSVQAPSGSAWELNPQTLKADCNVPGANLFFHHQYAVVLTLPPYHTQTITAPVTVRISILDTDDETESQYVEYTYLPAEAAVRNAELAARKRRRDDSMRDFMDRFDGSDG

The target in a further assay is T5, GST-Dm-Relish (Drosophila melanogaster, UniProt Q94527 99-473).
T5 sequence: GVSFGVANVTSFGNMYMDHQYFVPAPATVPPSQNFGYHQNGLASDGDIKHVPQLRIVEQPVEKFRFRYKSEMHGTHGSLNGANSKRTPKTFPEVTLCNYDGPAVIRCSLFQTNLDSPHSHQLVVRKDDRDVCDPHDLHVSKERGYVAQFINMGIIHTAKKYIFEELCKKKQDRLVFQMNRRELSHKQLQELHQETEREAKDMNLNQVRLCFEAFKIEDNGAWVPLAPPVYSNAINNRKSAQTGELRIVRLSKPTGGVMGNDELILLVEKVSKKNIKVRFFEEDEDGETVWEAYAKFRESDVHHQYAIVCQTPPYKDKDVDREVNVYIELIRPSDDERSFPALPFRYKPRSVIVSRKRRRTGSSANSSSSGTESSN

Another assay has as its target T6, GST-Aq-NF-kB (Amphimedon queenslandica, UniProt A9Y5G7 2-389).
T6 sequence: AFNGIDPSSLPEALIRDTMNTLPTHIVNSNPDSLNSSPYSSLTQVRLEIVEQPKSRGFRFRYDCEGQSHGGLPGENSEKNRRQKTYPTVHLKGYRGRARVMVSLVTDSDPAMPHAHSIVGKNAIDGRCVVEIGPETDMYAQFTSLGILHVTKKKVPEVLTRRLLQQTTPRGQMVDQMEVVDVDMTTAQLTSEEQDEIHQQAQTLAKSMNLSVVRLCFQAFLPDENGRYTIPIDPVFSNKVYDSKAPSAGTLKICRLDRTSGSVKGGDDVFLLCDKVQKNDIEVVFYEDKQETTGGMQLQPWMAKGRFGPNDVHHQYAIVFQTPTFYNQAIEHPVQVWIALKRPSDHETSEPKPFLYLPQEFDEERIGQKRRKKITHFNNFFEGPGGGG

The next assay deals with GST-Hu-p50 (Homo sapiens, UniProt P19838 7-356).
Sequence of GST-Hu-p50 (P19838 7-356): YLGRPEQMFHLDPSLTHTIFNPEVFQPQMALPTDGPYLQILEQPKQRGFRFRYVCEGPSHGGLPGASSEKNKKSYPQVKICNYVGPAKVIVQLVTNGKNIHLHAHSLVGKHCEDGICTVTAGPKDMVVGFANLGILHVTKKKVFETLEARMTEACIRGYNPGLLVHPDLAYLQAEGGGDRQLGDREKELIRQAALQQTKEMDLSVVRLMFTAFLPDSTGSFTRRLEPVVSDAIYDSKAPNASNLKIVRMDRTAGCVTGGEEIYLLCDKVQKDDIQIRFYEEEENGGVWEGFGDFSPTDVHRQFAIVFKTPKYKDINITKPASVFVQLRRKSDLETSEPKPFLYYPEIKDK

Positions count from the first letter of the chain named.

These results are taken from PMC5700166.

As to “CCGATTAACATCAGGGGGTATAATGATGTTAATCGGGTCTTGATTCGCTTGACGCTGCTG”, the binding signal is 5.4 z-score with GST-Ap-NF-kB RHD; 3.26 z-score in assay [1]; 4.36 z-score in assay [2]; 5.2 z-score with GST-Co-NF-kB; 3.02 z-score with GST-Dm-Relish; 3.48 z-score with GST-Aq-NF-kB. In addition, the binding signal in the assay with GST-Hu-p50 worked out at 4.16 z-score.
Turning to “CCGATTAACATCAATTCCCCAGGTGATGTTAATCGGGTCTTGATTCGCTTGACGCTGCTG”, the binding signal worked out at 5.33 z-score in the assay with GST-Ap-NF-kB RHD; 5.44 z-score in assay [1]; 6.65 z-score in assay [2]; 6.18 z-score in the assay with GST-Co-NF-kB; 2.37 z-score with GST-Dm-Relish; 3.8 z-score with GST-Aq-NF-kB. In the assay with GST-Hu-p50, this sequence returned a binding signal of 4.94 z-score.
For “CCGATTAACATCAGGGGAACACCTGATGTTAATCGGGTCTTGATTCGCTTGACGCTGCTG”, the binding signal amounted to 6.84 z-score with GST-Ap-NF-kB RHD; 6.62 z-score in assay [1]; 6.14 z-score in assay [2]; 5.77 z-score with GST-Co-NF-kB; 9.19 z-score with GST-Dm-Relish; 7.92 z-score with GST-Aq-NF-kB. In the assay with GST-Hu-p50, this sequence had a binding signal of 4.87 z-score.
Regarding “CCGATTAACATCAGGGGATATTATGATGTTAATCGGGTCTTGATTCGCTTGACGCTGCTG”, the binding signal in the assay with GST-Ap-NF-kB RHD was 7.99 z-score; in assay [1], 7.96 z-score; in assay [2], 9.17 z-score; in the assay with GST-Co-NF-kB, 4.65 z-score; with GST-Dm-Relish it was 6.28 z-score; with GST-Aq-NF-kB, 6.34 z-score. This sequence also returned a binding signal with GST-Hu-p50 of 6.06 z-score.
Take “CCGATTAACATCAATTCTCCCCCTGATGTTAATCGGGTCTTGATTCGCTTGACGCTGCTG”: the binding signal amounted to 6.48 z-score with GST-Ap-NF-kB RHD; 6.19 z-score in assay [1]; 8.64 z-score in assay [2]; 10.7 z-score with GST-Co-NF-kB; 3.06 z-score with GST-Dm-Relish; 5.16 z-score with GST-Aq-NF-kB. The sequence further registered a binding signal with GST-Hu-p50 of 6.9 z-score.
Turning to “CCGATTAACATCAAAATTCCCTATGATGTTAATCGGGTCTTGATTCGCTTGACGCTGCTG”, the binding signal amounted to 4.89 z-score in the assay with GST-Ap-NF-kB RHD; 8.05 z-score in assay [1]; 7.32 z-score in assay [2]; 3.27 z-score with GST-Co-NF-kB; 5.2 z-score in the assay with GST-Dm-Relish; 6.99 z-score in the assay with GST-Aq-NF-kB. The binding signal with GST-Hu-p50 worked out at 5.69 z-score.
Take “CCGATTAACATCATCAGGGGAAATGATGTTAATCGGGTCTTGATTCGCTTGACGCTGCTG”: the binding signal in the assay with GST-Ap-NF-kB RHD is 5.62 z-score; in assay [1], 7.05 z-score; in assay [2] it was 8.79 z-score; in the assay with GST-Co-NF-kB, 5.8 z-score; with GST-Dm-Relish, 2.39 z-score; in the assay with GST-Aq-NF-kB it was 4.58 z-score. The sequence further had a binding signal with GST-Hu-p50 of 5.42 z-score.
Take “CCGATTAACATCAATATTCCCCATGATGTTAATCGGGTCTTGATTCGCTTGACGCTGCTG”: the binding signal with GST-Ap-NF-kB RHD was determined as 7.4 z-score; in assay [1] it was 8.39 z-score; in assay [2], 8.19 z-score; with GST-Co-NF-kB it was 8.46 z-score; with GST-Dm-Relish, 3.77 z-score; with GST-Aq-NF-kB, 5.97 z-score. This sequence had a binding signal in the assay with GST-Hu-p50 of 5.88 z-score.
As to “CCGATTAACATCACCATTTCCCCTGATGTTAATCGGGTCTTGATTCGCTTGACGCTGCTG”, the binding signal with GST-Ap-NF-kB RHD was 5.75 z-score; in assay [1], 6.95 z-score; in assay [2], 9.62 z-score; with GST-Co-NF-kB, 6.17 z-score; in the assay with GST-Dm-Relish it was 2.11 z-score; with GST-Aq-NF-kB, 4.32 z-score. The sequence further gave a binding signal with GST-Hu-p50 of 5.3 z-score.
Consider “CCGATTAACATCACGGGAACACCTGATGTTAATCGGGTCTTGATTCGCTTGACGCTGCTG”, for which the binding signal with GST-Ap-NF-kB RHD was 1.81 z-score; in assay [1], 1.11 z-score; in assay [2], 1.02 z-score; with GST-Co-NF-kB, 1.95 z-score; in the assay with GST-Dm-Relish it was 4.06 z-score; with GST-Aq-NF-kB, 2.73 z-score. The sequence further had a binding signal with GST-Hu-p50 of 1.28 z-score.
On to “CCGATTAACATCAGGGGATTGTATGATGTTAATCGGGTCTTGATTCGCTTGACGCTGCTG”, for which the binding signal with GST-Ap-NF-kB RHD was found to be 6.91 z-score; in assay [1], 7.07 z-score; in assay [2], 8.67 z-score; in the assay with GST-Co-NF-kB, 3.04 z-score; with GST-Dm-Relish, 4.19 z-score; in the assay with GST-Aq-NF-kB, 5.12 z-score. The same sequence displayed a binding signal with GST-Hu-p50 of 6.01 z-score.
